Results: the supplement of paper PMC10849652
Targets with a hit are over-represented here; the source holds about 7,900 in all. About 0.6% of all pairs of compound and target were hits.

Columns and labels:
Experiment in all cases: log2 fold change, soluble protein after heating vs DMSO (PISA); higher = thermal stabilisation; K562 cells, 10 uM, 30 min; active = over 0.2 and 3.5 SD of the protein, either way, in both replicates (recomputed)
[1] = compound: CS(=O)(=O)c1ccc(-c2cnc(N)c(C(=O)Nc3ccccc3)n2)cc1
Procedure, shortened: (§1)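 For each measurement, 10 μM compound was applied for 30 min to K562 cells at 2×10^6 cells/mL. Aliquots were heated for 3 min across 48°C-58°C, pooled, and extracted in PBS with 0.5% NP-40 at 4°C; the supernatant after 21,000xg for 90 min was soluble protein. This was quantified by TMTpro 16plex LC-MS/MS with channel sums equalised, and thermal stability was reported relative to control samples from duplicates, on a log2 fold-change scale.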

crizotinib = compound: C[C@@H](Oc1cc(-c2cnn(C3CCNCC3)c2)cnc1N)c1c(Cl)ccc(F)c1Cl [crizotinib]
Procedure, shortened: as §1

[2] = compound: C[C@@H]1COCCN1C2=NC(=NC(=C2)C3(CC3)S(=O)(=O)C)C4=C5C=CNC5=CC=C4
Procedure, shortened: as §1

[3] = compound: C[C@H](C1=CC=C(C=C1)C(=O)NC2=C3C=CNC3=NC=C2)N
Procedure, shortened: as §1

duvelisib = compound: C[C@H](Nc1ncnc2nc[nH]c12)c1cc2cccc(Cl)c2c(=O)n1-c1ccccc1 [duvelisib]
Procedure, shortened: as §1

gandotinib = compound: Cc1cc(Nc2cc(CN3CCOCC3)c3nc(C)c(Cc4ccc(Cl)cc4F)n3n2)n[nH]1 [gandotinib]
Procedure, shortened: as §1

tozasertib = compound: Cc1cc(Nc2cc(N3CCN(C)CC3)nc(Sc3ccc(NC(=O)C4CC4)cc3)n2)n[nH]1 [tozasertib]
Procedure, shortened: as §1

[4] = compound: Cc1cc(SCc2sc(-c3ccc(C(F)(F)F)cc3)nc2C)ccc1OCC(=O)O
Procedure, shortened: as §1

doramapimod = compound: Cc1ccc(-n2nc(C(C)(C)C)cc2NC(=O)Nc2ccc(OCCN3CCOCC3)c3ccccc23)cc1 [doramapimod]
Procedure, shortened: as §1

ispinesib = compound: Cc1ccc(C(=O)N(CCCN)[C@@H](c2nc3cc(Cl)ccc3c(=O)n2Cc2ccccc2)C(C)C)cc1 [ispinesib]
Procedure, shortened: as §1

Measured: log2 fold change

NASP (UniProt P49321)
inactive: [1] 0.005 | crizotinib 0.063 | [2] 0.045 | [3] -0.061 | duvelisib 0.08 | gandotinib -0.066 | tozasertib 0.105 | [4] 0.013 | doramapimod -0.053 | ispinesib 0.06

MMS19 isoform 8 (UniProt Q96T76)
Chain of UniProt Q96T76 (Q96T76 whole entry, looked up): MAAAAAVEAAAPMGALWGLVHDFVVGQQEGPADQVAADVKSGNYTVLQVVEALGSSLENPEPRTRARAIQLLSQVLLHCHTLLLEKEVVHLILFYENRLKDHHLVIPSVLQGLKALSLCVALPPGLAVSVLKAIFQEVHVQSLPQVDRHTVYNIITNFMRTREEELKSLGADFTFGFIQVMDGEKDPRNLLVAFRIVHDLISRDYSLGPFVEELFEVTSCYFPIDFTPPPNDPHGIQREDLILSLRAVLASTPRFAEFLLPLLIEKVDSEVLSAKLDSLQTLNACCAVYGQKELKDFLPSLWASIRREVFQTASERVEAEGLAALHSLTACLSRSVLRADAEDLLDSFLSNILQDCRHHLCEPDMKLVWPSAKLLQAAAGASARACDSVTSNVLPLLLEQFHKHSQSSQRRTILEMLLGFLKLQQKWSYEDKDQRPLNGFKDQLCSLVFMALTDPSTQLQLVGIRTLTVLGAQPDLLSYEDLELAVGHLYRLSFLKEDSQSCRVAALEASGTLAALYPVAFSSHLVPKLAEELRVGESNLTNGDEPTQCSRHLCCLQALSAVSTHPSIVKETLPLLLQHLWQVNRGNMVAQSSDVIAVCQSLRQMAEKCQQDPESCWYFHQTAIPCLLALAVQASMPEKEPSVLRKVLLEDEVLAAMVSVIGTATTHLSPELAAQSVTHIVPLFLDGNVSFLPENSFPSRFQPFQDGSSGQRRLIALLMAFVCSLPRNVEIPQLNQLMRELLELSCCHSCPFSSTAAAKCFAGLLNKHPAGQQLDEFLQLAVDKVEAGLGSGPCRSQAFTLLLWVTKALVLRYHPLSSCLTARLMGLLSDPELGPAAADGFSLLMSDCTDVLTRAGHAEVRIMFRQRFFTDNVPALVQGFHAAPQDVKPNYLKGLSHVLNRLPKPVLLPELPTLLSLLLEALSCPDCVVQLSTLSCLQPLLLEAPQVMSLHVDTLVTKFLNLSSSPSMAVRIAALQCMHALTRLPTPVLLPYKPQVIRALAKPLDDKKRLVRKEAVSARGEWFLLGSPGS
inactive: [1] 0.002 | crizotinib -0.156 | [2] 0.023 | [3] 0.053 | duvelisib 0.044 | gandotinib -0.129 | tozasertib 0.051 | [4] 0.103 | doramapimod 0.033 | ispinesib -0.035

OXR1 (UniProt Q8N573)
inactive: [1] 0.02 | crizotinib -0.074 | [2] 0.014 | [3] -0.048 | duvelisib 0.063 | gandotinib 0 | tozasertib 0.021 | [4] -0.011 | doramapimod 0.001 | ispinesib -0.095

P4HA2 (UniProt O15460)
Chain of UniProt O15460 (O15460 whole entry, looked up): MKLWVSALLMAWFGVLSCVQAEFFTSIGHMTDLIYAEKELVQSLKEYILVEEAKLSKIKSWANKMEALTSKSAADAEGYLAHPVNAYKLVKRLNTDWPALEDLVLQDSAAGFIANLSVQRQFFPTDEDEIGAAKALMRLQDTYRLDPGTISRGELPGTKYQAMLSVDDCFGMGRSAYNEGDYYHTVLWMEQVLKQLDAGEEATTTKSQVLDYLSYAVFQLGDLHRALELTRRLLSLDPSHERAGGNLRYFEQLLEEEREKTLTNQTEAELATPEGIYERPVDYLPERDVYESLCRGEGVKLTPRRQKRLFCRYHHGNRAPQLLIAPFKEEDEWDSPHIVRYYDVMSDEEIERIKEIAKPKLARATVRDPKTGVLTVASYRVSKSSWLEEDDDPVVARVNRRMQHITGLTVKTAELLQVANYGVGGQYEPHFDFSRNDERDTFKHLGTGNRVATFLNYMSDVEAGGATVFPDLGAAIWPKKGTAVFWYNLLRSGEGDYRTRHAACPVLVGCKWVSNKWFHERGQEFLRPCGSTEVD
active: [2] -0.627
inactive: [1] 0.079 | crizotinib 0.023 | [3] 0.178 | duvelisib 0.037 | gandotinib 0.021 | tozasertib -0.005 | [4] 0.053 | doramapimod 0.069 | ispinesib -0.088

NHLRC2 (UniProt Q8NBF2)
Chain of UniProt Q8NBF2 (Q8NBF2 whole entry, looked up): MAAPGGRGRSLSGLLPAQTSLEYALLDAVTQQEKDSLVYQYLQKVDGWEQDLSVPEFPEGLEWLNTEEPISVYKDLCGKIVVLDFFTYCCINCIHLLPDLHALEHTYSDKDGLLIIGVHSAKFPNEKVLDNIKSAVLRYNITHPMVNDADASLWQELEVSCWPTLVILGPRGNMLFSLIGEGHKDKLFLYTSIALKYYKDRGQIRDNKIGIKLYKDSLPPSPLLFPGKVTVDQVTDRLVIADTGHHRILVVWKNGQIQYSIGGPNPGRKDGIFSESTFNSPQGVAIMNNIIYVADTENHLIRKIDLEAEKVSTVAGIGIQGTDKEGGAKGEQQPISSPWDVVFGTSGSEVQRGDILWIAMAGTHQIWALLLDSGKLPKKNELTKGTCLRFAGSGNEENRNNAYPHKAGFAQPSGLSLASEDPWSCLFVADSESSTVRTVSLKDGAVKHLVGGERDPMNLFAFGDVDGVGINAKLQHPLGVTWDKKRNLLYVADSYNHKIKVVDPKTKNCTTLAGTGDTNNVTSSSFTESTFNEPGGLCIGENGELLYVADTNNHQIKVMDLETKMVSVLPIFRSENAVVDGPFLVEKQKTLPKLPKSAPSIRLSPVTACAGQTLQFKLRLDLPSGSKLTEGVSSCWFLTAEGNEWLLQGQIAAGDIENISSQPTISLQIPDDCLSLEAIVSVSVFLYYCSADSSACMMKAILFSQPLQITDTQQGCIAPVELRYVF
inactive: [1] 0.1 | crizotinib -0.127 | [2] 0.165 | [3] -0.011 | duvelisib 0.05 | gandotinib -0.158 | tozasertib -0.105 | [4] 0.044 | doramapimod -0.005 | ispinesib -0.198

NCAPG (UniProt Q9BPX3)
inactive: [1] 0.029 | crizotinib -0.031 | [2] 0.034 | [3] 0.034 | duvelisib 0.073 | gandotinib -0.144 | tozasertib 0.115 | [4] 0.071 | doramapimod -0.077 | ispinesib -0.01

NAT14 (UniProt Q8WUY8)
Chain of UniProt Q8WUY8 (Q8WUY8 whole entry, looked up): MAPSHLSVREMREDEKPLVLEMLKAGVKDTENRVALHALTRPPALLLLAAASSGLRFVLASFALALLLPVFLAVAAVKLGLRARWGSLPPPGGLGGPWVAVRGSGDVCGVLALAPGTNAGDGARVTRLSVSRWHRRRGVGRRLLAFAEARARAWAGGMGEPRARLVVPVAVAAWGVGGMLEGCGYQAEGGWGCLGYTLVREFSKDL
inactive: [1] 0.006 | crizotinib -0.228 | [2] -0.019 | [3] -0.119 | duvelisib 0.03 | tozasertib -0.063 | [4] 0 | doramapimod -0.02
active: ispinesib -0.418

MPHOSPH10 (UniProt O00566)
Chain of UniProt O00566 (O00566 whole entry, looked up): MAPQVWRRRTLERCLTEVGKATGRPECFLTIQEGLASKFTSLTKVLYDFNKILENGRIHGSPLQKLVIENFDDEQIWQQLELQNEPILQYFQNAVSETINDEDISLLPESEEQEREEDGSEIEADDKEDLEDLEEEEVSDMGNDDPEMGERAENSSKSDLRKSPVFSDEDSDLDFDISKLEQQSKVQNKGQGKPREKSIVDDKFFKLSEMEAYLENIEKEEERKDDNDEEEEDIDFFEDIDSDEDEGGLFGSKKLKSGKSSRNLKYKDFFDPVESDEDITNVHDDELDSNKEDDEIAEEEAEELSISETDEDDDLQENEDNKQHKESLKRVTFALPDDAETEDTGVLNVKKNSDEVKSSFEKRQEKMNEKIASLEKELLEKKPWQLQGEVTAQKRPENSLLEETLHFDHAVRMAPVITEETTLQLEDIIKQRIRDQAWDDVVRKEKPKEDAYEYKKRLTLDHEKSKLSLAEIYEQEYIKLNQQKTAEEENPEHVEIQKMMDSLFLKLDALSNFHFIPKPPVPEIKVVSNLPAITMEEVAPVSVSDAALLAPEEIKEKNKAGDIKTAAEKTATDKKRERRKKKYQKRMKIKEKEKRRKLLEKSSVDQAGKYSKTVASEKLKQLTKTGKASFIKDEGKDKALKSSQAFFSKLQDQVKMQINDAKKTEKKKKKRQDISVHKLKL
inactive: [1] -0.083 | crizotinib 0.026 | [2] -0.25 | [3] 0.353 | duvelisib -0.047 | gandotinib 0.189 | tozasertib 0.016 | [4] -0.046 | doramapimod 0.049 | ispinesib -0.023

MT-ND1 (UniProt P03886)
Chain of UniProt P03886 (P03886 whole entry, looked up): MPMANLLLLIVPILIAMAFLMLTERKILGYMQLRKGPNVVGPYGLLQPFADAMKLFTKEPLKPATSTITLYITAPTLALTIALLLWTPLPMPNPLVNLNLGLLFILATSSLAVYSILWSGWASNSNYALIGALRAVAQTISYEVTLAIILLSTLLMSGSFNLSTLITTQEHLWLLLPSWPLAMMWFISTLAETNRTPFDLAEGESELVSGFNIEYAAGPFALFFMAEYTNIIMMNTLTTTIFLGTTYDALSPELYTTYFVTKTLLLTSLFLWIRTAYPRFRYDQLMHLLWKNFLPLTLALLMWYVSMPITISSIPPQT
inactive: [1] -0.011 | crizotinib -0.179 | [2] 0.287 | [3] -0.039 | duvelisib 0.241 | tozasertib 0.105 | [4] -0.081 | doramapimod 0.056 | ispinesib 0.178

MRPS25 (UniProt P82663)
active: ispinesib -0.438
inactive: [1] -0.018 | crizotinib -0.082 | [2] -0.103 | [3] 0.165 | duvelisib 0.009 | gandotinib -0.109 | tozasertib 0.017 | [4] 0.121 | doramapimod -0.083

MSL1 (UniProt Q68DK7)
Chain of UniProt Q68DK7 (Q68DK7 whole entry, looked up): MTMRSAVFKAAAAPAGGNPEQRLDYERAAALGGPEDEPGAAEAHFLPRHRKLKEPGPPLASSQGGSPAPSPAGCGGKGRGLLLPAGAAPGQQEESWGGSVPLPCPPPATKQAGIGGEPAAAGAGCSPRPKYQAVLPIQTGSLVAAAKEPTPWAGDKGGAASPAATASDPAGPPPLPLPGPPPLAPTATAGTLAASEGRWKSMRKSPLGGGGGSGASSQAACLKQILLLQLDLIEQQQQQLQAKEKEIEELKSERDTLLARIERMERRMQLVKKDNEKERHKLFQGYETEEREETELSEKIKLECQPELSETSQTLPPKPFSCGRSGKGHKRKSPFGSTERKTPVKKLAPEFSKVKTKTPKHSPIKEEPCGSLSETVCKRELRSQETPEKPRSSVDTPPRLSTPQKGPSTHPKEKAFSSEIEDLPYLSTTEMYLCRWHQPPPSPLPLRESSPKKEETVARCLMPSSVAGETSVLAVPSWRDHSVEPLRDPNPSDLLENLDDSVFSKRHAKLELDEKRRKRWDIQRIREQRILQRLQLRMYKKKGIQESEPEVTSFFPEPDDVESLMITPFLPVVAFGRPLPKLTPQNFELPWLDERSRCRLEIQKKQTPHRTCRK
inactive: [1] 0.092 | crizotinib 0 | [2] 0.049 | duvelisib 0.195 | gandotinib 0.31 | [4] -0.162 | doramapimod -0.054 | ispinesib -0.078

NUMBL (UniProt Q9Y6R0)
inactive: [1] 0.13 | crizotinib -0.021 | [2] 0.056 | [3] 0.044 | duvelisib 0.07 | gandotinib -0.025 | [4] 0.108 | doramapimod 0.109 | ispinesib -0.187

NPM3 (UniProt O75607)
Chain of UniProt O75607 (O75607 whole entry, looked up): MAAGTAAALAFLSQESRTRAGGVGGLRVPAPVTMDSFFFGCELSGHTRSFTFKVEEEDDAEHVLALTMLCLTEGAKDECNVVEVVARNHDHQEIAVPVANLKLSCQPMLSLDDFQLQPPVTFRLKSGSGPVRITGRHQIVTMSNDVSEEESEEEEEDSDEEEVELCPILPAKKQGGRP
inactive: [1] -0.125 | crizotinib 0.001 | [3] -0.043 | duvelisib 0.022 | gandotinib 0.109 | tozasertib -0.034 | [4] -0.011 | doramapimod 0.024 | ispinesib 0.022

MNAT1 (UniProt P51948)
Chain of UniProt P51948 (P51948 whole entry, looked up): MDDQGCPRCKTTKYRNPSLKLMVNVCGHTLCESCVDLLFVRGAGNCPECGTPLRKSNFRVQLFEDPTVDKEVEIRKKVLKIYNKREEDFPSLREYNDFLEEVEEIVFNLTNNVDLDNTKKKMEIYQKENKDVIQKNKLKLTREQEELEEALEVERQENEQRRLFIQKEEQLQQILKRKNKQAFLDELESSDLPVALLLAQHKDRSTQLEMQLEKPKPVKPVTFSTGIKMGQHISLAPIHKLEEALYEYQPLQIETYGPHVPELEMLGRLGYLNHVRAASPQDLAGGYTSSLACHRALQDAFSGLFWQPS
inactive: [1] 0.007 | crizotinib 0.02 | [2] -0.068 | [3] -0.036 | duvelisib 0.007 | gandotinib 0.024 | tozasertib 0.015 | [4] 0.005 | doramapimod -0.057 | ispinesib 0.089

NAP1L1 (UniProt P55209)
Chain of UniProt P55209 (P55209 whole entry, looked up): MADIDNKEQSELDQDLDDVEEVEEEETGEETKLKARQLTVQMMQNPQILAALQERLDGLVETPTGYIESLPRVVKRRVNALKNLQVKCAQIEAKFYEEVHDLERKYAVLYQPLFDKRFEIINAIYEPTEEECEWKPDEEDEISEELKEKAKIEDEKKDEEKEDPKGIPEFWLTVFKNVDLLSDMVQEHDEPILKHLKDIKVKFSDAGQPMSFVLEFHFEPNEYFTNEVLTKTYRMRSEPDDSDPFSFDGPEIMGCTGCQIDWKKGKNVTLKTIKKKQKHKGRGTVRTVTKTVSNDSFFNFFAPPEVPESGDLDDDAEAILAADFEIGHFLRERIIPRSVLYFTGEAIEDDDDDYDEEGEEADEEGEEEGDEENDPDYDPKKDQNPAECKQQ
inactive: [1] 0.018 | crizotinib -0.025 | [2] -0.122 | [3] -0.021 | duvelisib 0.068 | gandotinib -0.09 | tozasertib 0.045 | [4] -0.016 | doramapimod 0.009 | ispinesib 0.04
